{"source": "PubChem BioAssay AID501", "about": "(PCMD, 2006)", "note": "The campaign covered roughly 62,000 compounds. About 35 (0.06%) were called active. No stated cut-off is given here; in the data, active means inhibition above about 32% (passing the limit was not always enough); inconclusive means no clear call, values can overlap the other calls. What follows is part of a selection rich in actives, with near analogues and random picks from the rest.", "data": [{"biological_target": "Cathepsin S (Homo sapiens) (UniProt P25774)", "sequence (P25774 115-331 limits assumed)": "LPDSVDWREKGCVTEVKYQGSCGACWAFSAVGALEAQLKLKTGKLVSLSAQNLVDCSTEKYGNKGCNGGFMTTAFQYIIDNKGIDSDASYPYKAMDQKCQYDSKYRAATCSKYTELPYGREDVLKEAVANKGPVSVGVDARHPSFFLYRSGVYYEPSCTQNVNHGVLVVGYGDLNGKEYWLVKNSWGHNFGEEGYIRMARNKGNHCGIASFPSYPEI", "test": "inhibitors of human cathepsin S, biochemical, compound mixtures (AID 501);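 further: 0% = enzyme without compound and 100% = blank without enzyme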", "details": "recombinant cathepsin S, AMC dipeptide fluorescence, pooled mixtures; active compounds read high;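 tested at 5 µM per compound within 10-compound mixtures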", "values": [{"smiles": "CC(CNC(=O)c1ccc(Br)o1)NC(=O)c1ccc(Br)o1", "note": "(centres undefined)", "inhibition": "6.17% (inactive)"}, {"smiles": "O=C(C1CCN(CC2CCCCC2)CC1)N1CCCC1", "inhibition": "-3% (inactive)"}, {"smiles": "CC1(C)CCCC2=C1CC1C(=O)N(c3ccccc3)C(=O)C1C2", "note": "(centres undefined)", "inhibition": "8.69% (inactive)"}, {"smiles": "CC(C)C[C@H](NC(=O)[C@@H]1O[C@H]1C(=O)O)C(=O)NCCCCN=C(N)N", "inhibition": "117% (active)"}, {"smiles": "Cc1ccccc1N1CC(c2nc3ccccc3[nH]2)CC1=O", "note": "(centres undefined)", "inhibition": "-1.51% (inactive)"}, {"smiles": "Cc1cnc(NC(=O)CSc2nnc(-c3ccccc3)n2Cc2ccccc2)s1", "inhibition": "11.8% (inactive)"}, {"smiles": "Cc1ccc(-n2c(SCC(=O)Nc3ccc4c(c3)OCO4)nnc2-c2ccoc2C)cc1", "inhibition": "7.19% (inactive)"}, {"smiles": "CCOc1ccc(-c2nnc(-c3ccco3)o2)cc1", "inhibition": "-3.01% (inactive)"}, {"smiles": "CC(C)OCCCNC(=O)CNC(=O)c1cccs1", "inhibition": "15.3% (inactive)"}, {"smiles": "CC(=O)Nc1cccc(NC(=O)c2c(-c3ccccc3)noc2C)c1", "inhibition": "-5.8% (inactive)"}, {"smiles": "CCc1cc(=O)oc2cc(C)cc(OC(C)C(=O)O)c12", "note": "(centres undefined)", "inhibition": "-5.16% (inactive)"}, {"smiles": "c1ccc2c(c1)OCC(CNc1ncnc3nc[nH]c13)O2", "note": "(centres undefined)", "inhibition": "-0.615% (inactive)"}, {"smiles": "CCn1cc(C(=O)NCc2ccc(OC)cc2OC)c(=O)c2ccc(C)nc21", "inhibition": "0.185% (inactive)"}, {"smiles": "CCn1c(SCC(=O)Nc2cc(C)ccc2C)nnc1-c1cnccn1", "inhibition": "-6.74% (inactive)"}, {"smiles": "COc1ccc(N(CC(=O)NC(C)(C)C)C(=O)c2ccco2)cc1", "inhibition": "10.2% (inactive)"}, {"smiles": "CC1(C)CC(CCC(=O)Nc2ccccc2Cl)C(=O)O1", "note": "(centres undefined)", "inhibition": "-3.38% (inactive)"}, {"smiles": "Cc1nn(C)c(C)c1S(=O)(=O)N1CCc2ccccc21", "inhibition": "-5.94% (inactive)"}, {"smiles": "Cc1cccc(N2CCN(Cc3c(C)n(C)n(-c4ccccc4)c3=O)CC2)c1C", "inhibition": "-2.31% (inactive)"}, {"smiles": "CCN(C(=O)CSc1ncn[nH]1)c1cccc2ccccc12", "inhibition": "2.39% (inactive)"}, {"smiles": "Cn1c(=O)[nH]c(=O)c2c1nc(N1CCCCCC1)n2CC(=O)c1ccccc1", "inhibition": "12.8% (inactive)"}, {"smiles": "O=C(Cn1cc2c(n1)CCCCC2)NCCN1CCOCC1", "inhibition": "7.2% (inactive)"}, {"smiles": "Cc1ccc(S(=O)(=O)NCc2cn3ccsc3n2)c(C)c1", "inhibition": "-2.17% (inactive)"}, {"smiles": "COc1ccc(Br)cc1S(=O)(=O)N1CCN=C1C", "inhibition": "-2.2% (inactive)"}, {"smiles": "COC(=O)[C@H](CCSC)NC(=O)Nc1ccc(OC)cc1", "inhibition": "-1.09% (inactive)"}, {"smiles": "Cc1nc(NC(=O)CCC(=O)O)sc1C(=O)N(C)C", "inhibition": "-4.56% (inactive)"}, {"smiles": "COc1ccc(N(C(=O)c2cccnc2)S(=O)(=O)c2ccc3c(c2)n(C)c(=O)n3C)cc1", "inhibition": "-5.68% (inactive)"}, {"smiles": "O=C(CN1CCN(c2ncc(C(F)(F)F)cc2Cl)CC1)Nc1ccc2c(c1)OCO2", "inhibition": "13.5% (inactive)"}, {"smiles": "CCOC(=O)c1c(NC(=O)c2ccc(Br)o2)sc2c1CCCC2", "inhibition": "-2.96% (inactive)"}, {"smiles": "O=C(O)C1CCCN(S(=O)(=O)c2cccc3cccnc23)C1", "note": "(centres undefined)", "inhibition": "-4.15% (inactive)"}, {"smiles": "Cc1ccccc1NC(=O)CNc1ccccc1N1CCCCC1", "inhibition": "-4.53% (inactive)"}, {"smiles": "O=C(O)CSCNC(=O)CC12CC3CC(CC(C3)C1)C2", "inhibition": "1.12% (inactive)"}, {"smiles": "CCn1cc(C(=O)N2CCN(Cc3ccc4c(c3)OCO4)CC2)c2cc(OC)c(OC)cc2c1=O", "inhibition": "0.555% (inactive)"}, {"smiles": "O=C1c2ccccc2C(=O)N1c1ccccc1S(=O)C(F)(F)F", "note": "(centres undefined)", "inhibition": "16.1% (inactive)"}, {"smiles": "CC1(C)SC2c3ccccc3C(=O)N2[C@@H]1C(=O)NCc1ccco1", "note": "(some centres undefined)", "inhibition": "-3.88% (inactive)"}, {"smiles": "CC(CCc1ccccc1)NC(=O)c1ccc(Br)o1", "note": "(centres undefined)", "inhibition": "-7.32% (inactive)"}, {"smiles": "O=C(NC(c1ccccc1)c1ccccc1)N1CCN(CCO)CC1", "inhibition": "10.9% (inactive)"}, {"smiles": "CCc1c(C)nc(N)n2c(SCC(=O)N3CCN(c4ccccc4)CC3)nnc12", "inhibition": "-12.8% (inactive)"}, {"smiles": "O=C(Nc1cccnc1)c1noc2c1CCCCC2", "inhibition": "10.9% (inactive)"}, {"smiles": "CCN(CC)S(=O)(=O)c1ccc2nc(CSc3nnnn3-c3ccc(O)cc3)[nH]c2c1", "inhibition": "-6.33% (inactive)"}, {"smiles": "Cn1c(=O)cc(SCC(=O)N2CCCC2)c2cc(Cl)ccc21", "inhibition": "1.36% (inactive)"}, {"smiles": "COc1ccc(-c2ccc(-c3noc(-c4ccncc4)n3)c(OC)n2)cc1", "inhibition": "6.8% (inactive)"}, {"smiles": "CC(C)COC(=O)C1C2C=CC3(CN(C(C)c4ccc(Br)cc4)C(=O)C13)O2", "note": "(centres undefined)", "inhibition": "14.7% (inactive)"}, {"smiles": "CCOC(=O)CSc1nnc(CNc2nc(-c3ccccc3)cs2)n1C", "inhibition": "-5.74% (inactive)"}, {"smiles": "COCCn1c(CN(Cc2ccccc2)Cc2ccccc2)nc2c1c(=O)n(C)c(=O)n2C", "inhibition": "9.43% (inactive)"}, {"smiles": "O=C(NCCc1ccco1)c1nn(Cc2ccccc2)c(=O)c2ccccc12", "inhibition": "11.9% (inactive)"}, {"smiles": "COC(=O)c1[nH]c2cccc(C)c2c1NC(=O)CN1CCCc2ccccc21", "inhibition": "51.2% (active)"}, {"smiles": "Cc1nnc(SCCCn2c(N3CCCCC3)nc3c2c(=O)[nH]c(=O)n3C)s1", "inhibition": "37.6% (active)"}, {"smiles": "Cc1ccc(-c2nnc(SC(C)C#N)n2N)cc1", "note": "(centres undefined)", "inhibition": "-1.33% (inactive)"}, {"smiles": "CSc1sc(C)cc1C1C(C#N)=C(N)N(c2cccnc2)C2=C1C(=O)CCC2", "note": "(centres undefined)", "inhibition": "1.56% (inactive)"}, {"smiles": "CC(C)n1c(SCC(=O)Nc2ccccc2N2CCCCC2)nc2c1c(=O)n(C)c(=O)n2C", "inhibition": "-0.72% (inactive)"}, {"smiles": "Cc1nc(N2CCCC2C(=O)O)c2oc3ccccc3c2n1", "note": "(centres undefined)", "inhibition": "8.31% (inactive)"}, {"smiles": "Cn1c(=O)c(C(=O)Nc2ncccn2)c(O)c2ccccc21", "inhibition": "-4.57% (inactive)"}, {"smiles": "Cc1nn(-c2ccccc2)c2sc(C(=O)N(Cc3ccco3)C(C)C(=O)NC(C)(C)C)cc12", "note": "(centres undefined)", "inhibition": "13.8% (inactive)"}, {"smiles": "CCc1ccccc1NC(=O)CSc1nnc([C@@H](NC(=O)OC(C)(C)C)C(C)C)o1", "inhibition": "9.29% (inactive)"}, {"smiles": "CCOc1ccccc1Nc1nnc(SCC(=O)Nc2cc(C)on2)s1", "inhibition": "8.96% (inactive)"}, {"smiles": "COc1ccc(-c2noc(CN(C)S(=O)(=O)c3ccc(C)cc3)n2)cc1", "inhibition": "8.41% (inactive)"}, {"smiles": "O=c1cc(CO)oc(CN2CCC(Cc3ccccc3)CC2)c1O", "inhibition": "4.81% (inactive)"}, {"smiles": "Cc1cccc(N2CCN(C(=O)c3cc4c(=O)[nH]c5ccccc5c4n3C)CC2)c1C", "inhibition": "16.8% (inactive)"}, {"smiles": "CCOC(=O)C1CCCN(C(=O)Cn2ncc3c(=O)oc4ccc(C)cc4c32)C1", "note": "(centres undefined)", "inhibition": "7.33% (inactive)"}, {"smiles": "CCOc1ccc(NC(=O)Nc2ccc(N(C)C(C)=O)cc2)cc1", "inhibition": "-16.6% (inactive)"}, {"smiles": "COc1ccc(C)cc1NC(=O)c1[nH]c(C)c(C(C)=O)c1C", "inhibition": "-3.92% (inactive)"}, {"smiles": "Cc1ccc(C(=O)Nc2ccc3c(c2)OCO3)cc1S(=O)(=O)N1CCCCC1", "inhibition": "85.5% (active)"}, {"smiles": "CCOC(=O)CCCNC(=O)CN1C(=O)NC(CCc2ccccc2)C1=O", "note": "(centres undefined)", "inhibition": "-3.72% (inactive)"}, {"smiles": "COc1ccc(C(=O)Nc2ccc3c(c2)OCO3)cc1OC", "inhibition": "-4.12% (inactive)"}, {"smiles": "CCC(=O)NC(=Nc1nc2ccccc2s1)NC(=O)CC", "inhibition": "-2.2% (inactive)"}, {"smiles": "CCOC(=O)C1CCN(C(=O)C2CCN(S(=O)(=O)CC)CC2)CC1", "inhibition": "6.47% (inactive)"}, {"smiles": "COCCn1c(=O)[nH]c2cc(C(=O)NCc3cccnc3)ccc2c1=O", "inhibition": "4.14% (inactive)"}, {"smiles": "CC(NC(=O)c1ccco1)C(=O)Nc1nc(-c2ccccn2)cs1", "note": "(centres undefined)", "inhibition": "12% (inactive)"}, {"smiles": "Cc1ccsc1C(C(=O)NC1CCCCC1)N(C(=O)Cc1cccs1)C1CC1", "note": "(centres undefined)", "inhibition": "6.71% (inactive)"}, {"smiles": "CCN(CC)C(=O)CSc1nnc(-c2ccc(S(=O)(=O)NCc3ccccc3Cl)cc2)o1", "inhibition": "6.42% (inactive)"}, {"smiles": "CCOc1ccc(C2C(C(=O)O)c3ccccc3C(=O)N2CCN2CCOCC2)cc1", "note": "(centres undefined)", "inhibition": "39.9% (inactive)"}, {"smiles": "COc1ccccc1NC(=O)CSc1nnc(Cn2nnc(-c3ccccc3)n2)n1-c1ccccc1", "inhibition": "-0.79% (inactive)"}, {"smiles": "Cc1cc(C)nc(SCc2ccccc2C#N)n1", "inhibition": "-2.31% (inactive)"}, {"smiles": "CC(C)c1ccc(NS(=O)(=O)c2cn(C)c(=O)n(C)c2=O)cc1", "inhibition": "-0.575% (inactive)"}, {"smiles": "NC(=O)Cn1c(=O)oc2ccccc21", "inhibition": "0.705% (inactive)"}, {"smiles": "C=CCn1c(SCc2cc(C(=O)OC)c(C)o2)nnc1-c1ccncc1", "inhibition": "-3.76% (inactive)"}, {"smiles": "O=C(O)C1CC=CCC1C(=O)NCCc1ccccc1", "note": "(centres undefined)", "inhibition": "-14.2% (inactive)"}, {"smiles": "O=c1/c(=C/c2ccc(CNS(=O)(=O)c3ccccc3)o2)sc2n1CCN=2", "inhibition": "-0.38% (inactive)"}, {"smiles": "Cc1cc(=O)n2nc(N3CCCC(C(=O)NCCC4=CCCCC4)C3)sc2n1", "note": "(centres undefined)", "inhibition": "19.8% (inactive)"}, {"smiles": "CC(=O)Nc1cc2ccc(OC(C)=O)cc2oc1=O", "inhibition": "-31.5% (inactive)"}, {"smiles": "CCOC(=O)C1=C(CC)Nc2ccccc2N=C1NC(=O)c1cccc(S(=O)(=O)N2CCCC2)c1", "inhibition": "-5.2% (inactive)"}, {"smiles": "O=S(=O)(NCCNS(=O)(=O)c1ccccc1)c1ccccc1", "inhibition": "-7.43% (inactive)"}, {"smiles": "CC1CCCC(NC(=O)CN2CCN(Cc3ccc(Cl)cc3)C2=O)C1C", "note": "(centres undefined)", "inhibition": "-3.54% (inactive)"}, {"smiles": "CCOC(=O)c1sc(N(Cc2ccccc2)C(=O)CN2C(=O)CN(C)C2=O)nc1C", "inhibition": "-1.84% (inactive)"}, {"smiles": "CN1CCN(CC(O)COCc2ccc3c(c2)OCO3)CC1", "note": "(centres undefined)", "inhibition": "5.75% (inactive)"}, {"smiles": "O=C(COc1ncnc2ccccc12)NC(=O)NCc1ccccc1", "inhibition": "-8.35% (inactive)"}, {"smiles": "CC(=O)Nc1nc(C)c(Cc2ccccc2)c(=O)[nH]1", "inhibition": "-3.33% (inactive)"}, {"smiles": "COc1ccc(CCn2c(NCCCN3CCOCC3)nc3c2c(=O)[nH]c(=O)n3C)cc1", "inhibition": "5.43% (inactive)"}, {"smiles": "CC(C)(CSc1nncn1/N=C/c1ccco1)NS(=O)(=O)c1ccc(Cl)cc1", "inhibition": "6.83% (inactive)"}, {"smiles": "CC1CCCC(N2CCN(C(=O)c3ccc(F)cc3)CC2)C1", "note": "(centres undefined)", "inhibition": "-4.6% (inactive)"}, {"smiles": "CCNS(=O)(=O)c1ccc(NC(=O)Nc2cccc(C(F)(F)F)c2)cc1", "inhibition": "-6.53% (inactive)"}, {"smiles": "O=C(NCCCN1CCN(Cc2ccccc2)CC1)C1CCN(S(=O)(=O)N2CCCC2)CC1", "inhibition": "17.9% (inactive)"}, {"smiles": "CCC(C)Sc1nnc(-c2c[nH]c3ccccc23)n1CCOC", "note": "(centres undefined)", "inhibition": "-1.22% (inactive)"}, {"smiles": "CCOC(=O)N1CCC(NC(=O)CCc2cn(C)c3ccccc23)CC1", "inhibition": "-4.61% (inactive)"}]}]}
